Unmarked numbers belong to inactive results.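 Rule for the calls: active = AUC reduced over 20% with Padj below 0.05 in at least 2 of 3 replicates; inactive = otherwise.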
Assays:
Assay in all cases: growth AUC relative to DMSO control (median of replicates) (fraction); higher = more growth (less inhibition), active = hit call of the paper
Conditions in all cases: 20 µM; 24 h
Akkermansia muciniphila = system: Akkermansia muciniphila
Summary of the method: (§1)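 Three biological replicates, each grown on a separate day, were combined as a median for every value. In each, a gut bacterial monoculture in mGAM started at OD600 0.05 and grew anaerobically at 37 °C with 20 µM compound (1% DMSO), with OD600 read hourly over 24 h. Area under the growth curve was normalised against the plate median of solvent-only wells, or against row and column medians on the industrial chemical plate, after the minimum OD was set to 0.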

Bacteroides caccae = system: Bacteroides caccae
Summary of the method: as §1

Bacteroides clarus = system: Bacteroides clarus
Summary of the method: as §1

Bacteroides dorei = system: Bacteroides dorei
Summary of the method: as §1

Bacteroides stercoris = system: Bacteroides stercoris
Summary of the method: as §1

[1] = system: Bacteroides thetaiotaomicron
Summary of the method: as §1

Bacteroides uniformis = system: Bacteroides uniformis
Summary of the method: as §1

[2] = system: Bifidobacterium longum subsp. longum
Summary of the method: as §1

Clostridium difficile = system: Clostridium difficile
Summary of the method: as §1

Collinsella aerofaciens = system: Collinsella aerofaciens
Summary of the method: as §1

Coprococcus comes = system: Coprococcus comes
Summary of the method: as §1

Escherichia coli ED1a = system: Escherichia coli ED1a
Summary of the method: as §1

Escherichia coli IAI1 = system: Escherichia coli IAI1
Summary of the method: as §1

Eubacterium rectale = system: Eubacterium rectale
Summary of the method: as §1

[3] = system: Fusobacterium nucleatum subsp. animalis
Summary of the method: as §1

Lactobacillus gasseri = system: Lactobacillus gasseri
Summary of the method: as §1

Lactobacillus paracasei = system: Lactobacillus paracasei
Summary of the method: as §1

Odoribacter splanchnicus = system: Odoribacter splanchnicus
Summary of the method: as §1

[4] = system: Parabacteroides distasonis
Summary of the method: as §1

Parabacteroides merdae = system: Parabacteroides merdae
Summary of the method: as §1

Compound | growth AUC (Akkermansia muciniphila) | growth AUC (Bacteroides caccae) | growth AUC (Bacteroides clarus) | growth AUC (Bacteroides dorei) | growth AUC (Bacteroides stercoris) | growth AUC [1] | growth AUC (Bacteroides uniformis) | growth AUC [2] | growth AUC (Clostridium difficile) | growth AUC (Collinsella aerofaciens) | growth AUC (Coprococcus comes) | growth AUC (Escherichia coli ED1a) | growth AUC (Escherichia coli IAI1) | growth AUC (Eubacterium rectale) | growth AUC [3] | growth AUC (Lactobacillus gasseri) | growth AUC (Lactobacillus paracasei) | growth AUC (Odoribacter splanchnicus) | growth AUC [4] | growth AUC (Parabacteroides merdae)
C[C@@H](Oc1ccc(Oc2nc3ccc(Cl)cc3o2)cc1)C(=O)O | 1.03 | 1 | 1.01 | 0.924 | 1.09 | 1.01 | 0.929 | 1.16 | 0.905 | 0.961 | 1.04 | 1.01 | 1.02 | 1.07 | 1.01 | 0.968 | 0.983 | 1.09 | 1.03 | 1.03
Oc1ccc(Cl)cc1 | 0.989 | 0.997 | 0.952 | 1.01 | 0.981 | 0.997 | 0.987 | 0.971 | 0.981 | 0.988 | 0.989 | 0.967 | 0.951 | 0.921 | 0.941 | 0.968 | 1 | 1.01 | 1.05 | 0.988
O=C1C[C@@H]2OCC=C3CN4CC[C@]56c7ccccc7N1[C@H]5[C@H]2[C@H]3C[C@H]46 | 0.985 | 0.968 | 0.998 | 0.93 | 0.898 | 0.964 | 1.01 | 1.09 | 0.972 | 0.942 | 0.984 | 0.973 | 0.985 | 1 | 0.909 | 0.928 | 1.09 | 1.08 | 0.988 | 0.967
CSC1=N[C@@](C)(c2ccccc2)C(=O)N1Nc1ccccc1 | 1.05 | 0.978 | 0.967 | 0.985 | 1.26 | 0.961 | 0.986 | 1.04 | 0.997 | 0.99 | 0.988 | 1.01 | 0.993 | 1.08 | 1.2 | 0.853 | 0.968 | 0.924 | 0.872 | 0.953
c1ccc2c(c1)ccc1c3ccccc3sc21 | 1.03 | 0.999 | 0.987 | 0.969 | 1 | 0.998 | 0.972 | 1.25 | 1.02 | 0.99 | 0.965 | 0.988 | 1 | 0.942 | 1.01 | 0.974 | 1.03 | 0.984 | 1.1 | 1
CCOP(=O)(SC(C)CC)SC(C)CC (stereo not given) | 0.94 | 1.01 | 0.962 | 1.02 | 0.949 | 0.993 | 0.981 | 0.97 | 0.982 | 0.933 | 1.01 | 1.01 | 0.987 | 1.1 | 0.983 | 1.04 | 0.989 | 0.933 | 0.95 | 0.975
CC#Cc1cc(C)nc(Nc2ccccc2)n1 | 1.08 | 1.01 | 0.991 | 0.941 | 1 | 0.945 | 0.975 | 0.978 | 0.965 | 0.995 | 1.01 | 0.986 | 0.973 | 1.03 | 1.1 | 0.844 | 0.983 | 1.06 | 0.945 | 0.991
Cc1cc(Cl)ccc1OC(C)C(=O)O (stereo not given) | 0.902 | 1.02 | 0.996 | 1 | 1.01 | 1.01 | 1 | 0.88 | 1.03 | 1.01 | 0.984 | 1.01 | 1.02 | 0.978 | 0.945 | 1.12 | 0.945 | 0.942 | 0.966 | 1.02
O=C1C2(Cl)C3(Cl)C4(Cl)C(Cl)(Cl)C5(Cl)C3(Cl)C1(Cl)C5(Cl)C24Cl (stereo not given) | 0.849 | 0.0318 (active) | 0.02 (active) | 0.0186 (active) | 0.00866 (active) | 0.0105 (active) | 0.0112 (active) | 0.28 (active) | 0.0161 (active) | 0.0984 (active) | 0.0378 (active) | 0.98 | 0.969 | 0.696 | 0.757 | 0.135 (active) | 0.061 (active) | 0.0248 (active) | 0.0157 (active) | 0.0229 (active)
Nc1nc(N)nc(N)n1 | 0.956 | 1.02 | 0.881 | 1.03 | 0.792 (active) | 0.968 | 0.972 | 1.15 | 0.989 | 1.03 | 0.978 | 0.991 | 1.02 | 0.944 | 1 | 1.01 | 1.05 | 0.119 (active) | 1.23 | 0.981
CCc1cccc(C)c1N(C(=O)CCl)[C@@H](C)COC | 1.13 | 0.95 | 0.99 | 0.98 | 1.2 | 0.975 | 1 | 1.03 | 0.961 | 0.963 | 0.976 | 0.981 | 1.01 | 1.06 | 1.15 | 0.944 | 1.01 | 1.02 | 1.01 | 0.938
COP(N)(=O)SC (stereo not given) | 1.22 | 1.01 | 1.04 | 1.01 | 1.1 | 1.04 | 1.03 | 0.989 | 1.03 | 1.04 | 1.08 | 1.03 | 1.02 | 1.08 | 1.11 | 0.836 | 1.07 | 1.04 | 1.01 | 1.06
CN(C)c1nc(=O)n(C2CCCCC2)c(=O)n1C | 0.966 | 1.03 | 0.985 | 1 | 1.07 | 1.05 | 1.01 | 1.01 | 1.02 | 1.01 | 1.03 | 0.994 | 0.984 | 0.978 | 1.11 | 1.01 | 0.943 | 1.02 | 1.03 | 1.01
CNC(=O)O/N=C(\C)C(C)S(C)(=O)=O (stereo not given) | 1.15 | 0.99 | 1.01 | 0.969 | 0.931 | 1.03 | 1.01 | 1.27 | 0.98 | 0.953 | 1.02 | 0.961 | 0.979 | 1.03 | 0.972 | 0.905 | 0.894 | 1.11 | 0.955 | 0.956
CCNc1nc(NCC)nc(SC)n1 | 1.14 | 0.946 | 1.02 | 0.994 | 1.26 | 0.955 | 1 | 1.08 | 0.981 | 0.996 | 0.99 | 1.02 | 0.99 | 1.02 | 1.06 | 1.13 | 1.08 | 0.88 | 1.01 | 1.04
